CHT block: inhibitors of human choline transporter CHT; Q9GZV3; B-score at 10 µM; hit rate 0.86% among 310,000; CHT-expressing cells, membrane potential dye, choline response; stronger effect = lower value;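 active means B-score over 3 SD under the library average, and starting fluorescence ratio not unusually high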;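 further: choline stimulus applied at its EC90 after an EC20 pre-addition; B-score computed on integrated fluorescence ratio after choline addition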
CHT PAM: allosterically activates the human high affinity choline transporter; CHT-expressing cells, membrane potential dye, choline EC20; stronger effect = higher value; LV-AA mutant CHT in HEK293 cells; B-score at 10 µM; hit rate 0.49% among 310,000;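 active means initial fluorescence not abnormally high and integrated response B-score, plate-corrected, over 3 SD above library mean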
ANO1 activ: activates or potentiates the mouse TMEM16A chloride channel | Q8BHY3 | HEK293 TMEM16A/YFP-H148Q/I152L, iodide quench fluorescence; stronger effect = lower value | B-score at 10 µM | hit rate 0.3% among 340,000 | AID 623877;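 active means fluorescence-ratio B-score plate-corrected deviation score at least 3 library SD below zero, with starting fluorescence score within 5 deviations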;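 further: channel opened by trigger with iodide after compound preincubation; score built on the fluorescence ratio of max minus min over baseline; more negative score means more quench and so TMEM16A activation or potentiation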
Target sequence (Q8BHY3 whole entry, looked up): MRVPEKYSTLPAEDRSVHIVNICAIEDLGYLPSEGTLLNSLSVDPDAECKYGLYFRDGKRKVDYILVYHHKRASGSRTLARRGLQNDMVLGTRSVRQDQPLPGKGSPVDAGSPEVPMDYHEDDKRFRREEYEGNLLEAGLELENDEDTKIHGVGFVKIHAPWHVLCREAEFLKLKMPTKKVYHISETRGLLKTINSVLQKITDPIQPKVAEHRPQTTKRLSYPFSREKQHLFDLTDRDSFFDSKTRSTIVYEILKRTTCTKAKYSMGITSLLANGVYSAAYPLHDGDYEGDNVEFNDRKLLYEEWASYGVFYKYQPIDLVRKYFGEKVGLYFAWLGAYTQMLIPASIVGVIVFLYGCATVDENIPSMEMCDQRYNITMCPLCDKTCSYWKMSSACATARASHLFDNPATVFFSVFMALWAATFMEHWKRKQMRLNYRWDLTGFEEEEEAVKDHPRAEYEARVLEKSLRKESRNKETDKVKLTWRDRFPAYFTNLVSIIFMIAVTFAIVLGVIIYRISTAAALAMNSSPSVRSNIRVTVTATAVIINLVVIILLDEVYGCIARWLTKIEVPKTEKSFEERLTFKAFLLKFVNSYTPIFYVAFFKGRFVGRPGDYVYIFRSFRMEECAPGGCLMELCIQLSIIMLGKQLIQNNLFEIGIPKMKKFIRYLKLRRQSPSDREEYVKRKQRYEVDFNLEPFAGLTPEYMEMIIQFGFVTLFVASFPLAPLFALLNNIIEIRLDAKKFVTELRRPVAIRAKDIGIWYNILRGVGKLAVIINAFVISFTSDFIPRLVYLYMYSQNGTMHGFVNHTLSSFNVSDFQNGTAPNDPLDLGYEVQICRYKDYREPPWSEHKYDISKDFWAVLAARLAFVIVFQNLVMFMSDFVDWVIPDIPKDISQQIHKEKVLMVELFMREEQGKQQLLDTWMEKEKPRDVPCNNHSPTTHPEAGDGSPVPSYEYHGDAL
TMEM16A inh: inhibitors of mouse TMEM16A calcium-activated chloride channel. normalized B-score (activity score, 25-100; higher = stronger inhibition) at 10 µM. AID 588511. HEK293 TMEM16A/YFP iodide influx fluorescence, ionomycin. Q8BHY3. hit rate 1.2% among 310,000;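 active means ratio plate-corrected score three or more library SD toward inhibition, starting fluorescence score within five deviations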;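 further: score derived from kinetic fluorescence span divided by baseline fluorescence per well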
CHT inh conf: confirmation of human choline transporter CHT inhibitors | shares compounds with CHT block | CHT-expressing cells, choline membrane potential dye; LV-to-AA substituted CHT, HEK293 cells | CHT activity remaining % of control (stronger effect = lower value), % at 10 µM | hit rate 70% among 2,400;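 active means choline transporter activity left, mean of duplicates at 10 µM, below buffer-only control mean minus 3 SD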;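 further: depolarization triggered by choline at its EC90 following an EC20 pre-addition; 0% = hemicholinium-3 full block and 100% = buffer-only control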
HEK293 MPD ctr: counter-screen for CHT inhibitors: effect in parental HEK293 cells | membrane potential ratio readout (active if shifted either direction beyond buffer ±3SD; no single direction) at 10 µM | hit rate 4% among 2,400 | membrane potential dye, choline response; active = decrease or increase beyond buffer ±3SD | shares compounds with CHT block;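 further: parental cells lack the transporter so any hit is non-specific; ratio is peak minus trough fluorescence over baseline after EC90 choline challenge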
TMEM16A reconf: reconfirmed blocker of mouse TMEM16A calcium-activated chloride channel; shares compounds with TMEM16A inh; HEK293 TMEM16A/YFP-H148Q, iodide quench fluorescence; ionomycin added to raise cell calcium; inhibition, % at 10 µM; hit rate 39% among 2,300;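 active means mean duplicate percent inhibition, scaled so buffer wells are 0 and the reference blocker 100, over three buffer SD above buffer mean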
HEK293 Ca mobil: alters calcium mobilization in TMEM16A HEK293 cells, counter-screen; TMEM16A/YFP HEK293, Fluo4 calcium mobilization; shares compounds with TMEM16A inh; hit rate 2% among 2,300; calcium response (% of ionomycin), % at 10 µM;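 active means duplicate-averaged calcium signal over 20% of the ionomycin maximum, relative to buffer baseline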;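 further: each well's signal is peak minus trough fluorescence divided by its pre-addition baseline; 0% = buffer wells and 100% = ionomycin wells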
Parental YFP cnt: counter-screen for TMEM16A inhibitors: effect in parental YFP-HEK293 cells; shares compounds with TMEM16A inh; iodide YFP quench, ionomycin; YFP ratio F(max-min)/F0 at 10 µM; 2,300 tested, under 10 active; AID 652233;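 active means yellow fluorescent protein signal ratio exceeding the buffer control mean by over 5 SD of those controls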;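 further: ratio is mean of duplicate wells from kinetic YFP trace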
ClC-1 inh: rat ClC-1 inhibition, TMEM16A specificity screen. shares compounds with TMEM16A inh. CHO ClC-1-YFP, iodide influx fluorescence quench; iodide control reads 0, buffer control 100. AID 652236. 2,300 tested, under 10 active. ratio percent, % at 10 µM;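 active means duplicate-mean ratio percent above the mean of iodide-only control wells, which defines zero, plus 5 of their SD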;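 further: higher percent means stronger block of ClC-1 iodide influx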
* = called active by the depositor; i = inactive; x = not tested or not shown. Shown are actives, neighbours in structure and some others; about 2.4% of the full set was active somewhere.

SMILES | CHT block | CHT PAM | ANO1 activ | TMEM16A inh | CHT inh conf | HEK293 MPD ctr | others
CCOc1ccc(N=C2NC(=O)S/C2=C\c2ccc(N(C)C)cc2)cc1 | i | i | i | i | x | x | TMEM16A reconf=i;HEK293 Ca mobil=i;Parental YFP cnt=-0.92;ClC-1 inh=28.5
CC(C)(C)N1C(=O)c2ccc(C(=O)Nc3ccc(O)cc3)cc2C1=O | i | i | i | i | x | x
O=C(Nc1cccc(CNCCc2c[nH]c3ccccc23)c1)c1ccccc1Cl | -6.28* | i | i | i | 30.9%* | i
COc1ccc(C(=O)OCCCc2cc3ccccc3c(=O)o2)cc1 | x | x | i | x | x | x
COc1ccc(C(=O)c2nccc3cc(OC)c(OC)cc23)cc1OC | x | x | i | x | x | x
Cc1cc(C)cc(NS(=O)(=O)c2cnc(Cl)c(Cl)c2)c1 | -8.01* | i | i | i | 52.0%* | i
COc1ccc(NC(=O)CSCC(=O)N(C)Cc2cccc(OC)c2OC)cc1 | i | i | i | i | x | x
Cc1ccc(SCc2cc(=O)[nH]c(N3CCN(C)CC3)n2)cc1 | i | i | i | i | x | x
Cc1ccc(-c2csc3nc(SCC(=O)Nc4ccc(Cl)c(C(=O)O)c4)[nH]c(=O)c23)cc1 | -5.62* | i | i | i | 67.2%* | i
Cc1ccc(-c2csc(Nc3ccccn3)n2)cc1 | i | i | i | i | x | x
Cc1cc(C(=O)CSc2nnc(-c3ccco3)o2)c(C)n1Cc1ccco1 | i | i | i | i | x | x | TMEM16A reconf=i;HEK293 Ca mobil=i;Parental YFP cnt=-0.992;ClC-1 inh=-13.5
CC1CCCCC1NC(=O)c1cc2c(=O)n3ccccc3nc2n1C (stereo unspecified) | i | i | i | i | x | x
O=C(CN1C(=O)C2CC=CCC2C1=O)OCC(=O)c1ccc(Cl)c([N+](=O)[O-])c1 (stereo unspecified) | i | i | i | i | x | x
Cc1cccc(C(=O)NC(=S)NNC(=O)c2cccs2)c1 | -10.1* | i | i | i | 35.6%* | i
CCC(CO)N=C1CC(C)(C)CC(=O)/C1=C(/O)CCCN1C(=O)c2ccccc2C1=O (stereo unspecified) | i | i | i | i | x | x
CCN1CCN(c2cc(C)c3cc(NC(=S)NCCCN4CCc5ccccc5C4)ccc3n2)CC1 | -5.35* | i | i | i | 30.6%* | 2.81*
Cc1ccc(S(=O)(=O)NN2C(=O)/C(=C\c3ccc(Cl)cc3)SC2=S)cc1 | i | i | i | i | x | x
O=c1c2cc(Br)ccc2nc(-c2cccc(C(F)(F)F)c2)n1O | -6.02* | i | i | 100* | 38.6%* | i | TMEM16A reconf=59.5%*;HEK293 Ca mobil=107.5%*;Parental YFP cnt=-1.08;ClC-1 inh=-43.0
CC(C)(C)c1ccc(C(=O)Nc2ccc(Oc3cccnc3)nc2)cc1 | -5.24* | i | i | 100* | i | i | TMEM16A reconf=31.0%*;HEK293 Ca mobil=i;Parental YFP cnt=-0.863;ClC-1 inh=-7.0
Cc1cc(C)n(CC(O)COc2ccc(F)cc2)n1 (stereo unspecified) | i | i | i | i | x | x
COc1ccc(C2=Nn3c(nnc3-c3ccccc3OC)SC2)cc1OC | -6.86* | i | i | i | 47.7%* | i
COCCNC(=O)C(=O)NNC(=O)CCc1ccccc1 | -5.48* | i | i | i | i | i
Cc1ccc(-c2csc(NC(=O)c3ccc(Br)cc3)c2C(=O)O)cc1 | -5.32* | i | i | 100* | 50.6%* | i | TMEM16A reconf=28.5%*;HEK293 Ca mobil=i;Parental YFP cnt=-1.17;ClC-1 inh=0.5
CC(C)c1cc(C(=O)N2CCCC(CCC(=O)N3CCN(c4ccccn4)CC3)C2)no1 (stereo unspecified) | -5.95* | i | i | 25* | 47.2%* | i | TMEM16A reconf=i;HEK293 Ca mobil=i;Parental YFP cnt=-1.03;ClC-1 inh=-17.5
Cc1cccc2sc(N(CCN(C)C)C(=O)C3CCN(S(=O)(=O)c4cccs4)CC3)nc12 | i | i | i | i | x | x
SMILES | CHT block | CHT PAM | ANO1 activ | TMEM16A inh | CHT inh conf | HEK293 MPD ctr | others
Nc1ccccc1S(=O)(=O)NC1=NCCCCC1 | i | i | i | i | x | x
COc1ccccc1CNC(=O)c1nn(-c2ccc(C)cc2)c(=O)c2c1c1ccccc1n2C | i | i | i | i | x | x | TMEM16A reconf=i;HEK293 Ca mobil=i;Parental YFP cnt=-1.31;ClC-1 inh=-4.0
O=S(=O)(Nc1nc2ccccc2s1)c1ccc(Cl)s1 | -5.21* | i | i | 100* | 55.8%* | i | TMEM16A reconf=30.5%*;HEK293 Ca mobil=i;Parental YFP cnt=-0.848;ClC-1 inh=-16.0
Cc1noc(C)c1C(=O)Nc1sc(C)c(-c2ccccc2)c1C#N | -5.16* | i | i | 25* | 70.6%* | i | TMEM16A reconf=46.5%*;HEK293 Ca mobil=i;Parental YFP cnt=-1.2;ClC-1 inh=-7.5
CN(c1cccc(NC(=O)Nc2cccc(Cl)c2)c1)S(C)(=O)=O | -6.66* | i | i | 100* | 51.3%* | i | TMEM16A reconf=42.5%*;HEK293 Ca mobil=i;Parental YFP cnt=-1.05;ClC-1 inh=-12.0
O=C(NNC1=C(C(=O)C(F)(F)F)CCC1)c1ccc(Br)cc1 | -7.47* | i | i | 100* | 43.1%* | i | TMEM16A reconf=16.0%*;HEK293 Ca mobil=i;Parental YFP cnt=-0.982;ClC-1 inh=-9.0
O=[N+]([O-])c1cccc(CSc2nnc3ccccn23)c1 | i | i | i | i | 67.3%* | i
CCc1ccc(OCC(=O)Nc2ccncc2)c(Br)c1 | i | i | i | i | x | x
O=C(NCc1ccc(Cl)cc1)c1ccc(CNc2c(N3CCCC3)c(=O)c2=O)cc1 | -6.24* | i | i | i | i | i
COc1ccc(OC(C)C(=O)NCCC2=CCCCC2)cc1 (stereo unspecified) | -5.12* | i | i | i | i | i
CN1CCN(Cc2ccc(Sc3ccc(Cl)cc3)c([N+](=O)[O-])c2)CC1 | -5.07* | i | i | i | 61.1%* | i
C=CCc1ccc(O)c(-c2ccc(O)c(CC=C)c2)c1 | -7.03* | i | i | 100* | 61.8%* | i | TMEM16A reconf=56.0%*;HEK293 Ca mobil=i;Parental YFP cnt=-0.879;ClC-1 inh=-13.5
COc1ccc2c(CC(=O)OCC(=O)Nc3cccc(C)c3)coc2c1 | x | x | i | x | x | x
Cc1ccc(F)cc1NC(=O)c1ccc(NS(=O)(=O)c2ccc(Br)s2)cc1 | -7.11* | i | i | 25* | 49.7%* | i | TMEM16A reconf=i;HEK293 Ca mobil=i;Parental YFP cnt=-0.85;ClC-1 inh=0.5
COc1ccc(C(=O)NC(=S)NNC(=O)c2ccc(C)cc2)cc1 | -7.2* | i | i | i | 48.7%* | i

Screening results deposited in PubChem by Johns Hopkins Ion Channel Center.
